In all, about 35,000 sequences were measured (“fluorescence intensity (a.u.)”: median about 10,000, highest 2% from about 52,000 on). The sample holds the highest values, similar sequences and a random draw of the others, so the mix is not that of the screen.

In the assay the target is T1, OsWOX13 (Oryza sativa, UniProt Q5QMM3 1-267).
T1 sequence: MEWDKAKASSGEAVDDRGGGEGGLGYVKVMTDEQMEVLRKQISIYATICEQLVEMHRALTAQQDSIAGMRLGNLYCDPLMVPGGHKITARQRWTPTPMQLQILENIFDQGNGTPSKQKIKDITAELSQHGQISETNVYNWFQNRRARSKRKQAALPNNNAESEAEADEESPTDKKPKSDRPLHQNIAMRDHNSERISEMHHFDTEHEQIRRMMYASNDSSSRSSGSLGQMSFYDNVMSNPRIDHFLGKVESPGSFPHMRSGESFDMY
The experiment in a line: protein-binding microarray (RPBM); PBS, 2% BSA, 51.3 ng/ul salmon testes DNA, 50 uM zinc acetate, 200 nM TF, 25 C, 1 h; high values mean tight binding. As to conditions: protein: recombinant; tags: N-terminal polyhistidine and DsRed monomer fusion (pET32a); label: CyDye5-dUTP incorporated in the synthesized complementary strand; 3' TTTTT single-stranded linker to array surface; dsDNA, one strand shown. Put shortly:
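An Axon 4000B scanner gave the binding signal as per-feature fluorescence intensity in arbitrary units. This followed washing of a custom Agilent array that had been incubated for 1 h at 25 °C with 200 nM protein in PBS, 2% BSA, salmon testes DNA and 50 µM zinc acetate. The proteins were transcription factors fused at the N-terminus to polyhistidine and DsRed, expressed in E. coli BL21-CodonPlus and purified on Ni–NTA.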
“TTAATCACTGGTAATTATAGATTTATAGGTGATTAATCACCGGAGTCACCTAGTGCAG”: the binding signal was 17900 fluorescence intensity (a.u.).
In the case of “GGAGTGATTAAATTAGTTAATTAGTTAATAATCCCATTGACGGAGTCACCTAGTGCAG”, the binding signal is 56800 fluorescence intensity (a.u.).
Then “TTAATTAGACTGACATGTGGGGTCCGCGTGGGTCCCACCACGGAGTCACCTAGTGCAG”, with 20200 fluorescence intensity (a.u.); and “ACTAGTTAATCACGATTGATGGAAGCGGTTGATTGAATGACGGAGTCACCTAGTGCAG”, with 51400 fluorescence intensity (a.u.); and “AATTTGAAATTTCAAACTTAATTTTAACATTGATTTTGAGCGGAGTCACCTAGTGCAG”, with 6660 fluorescence intensity (a.u.).
With “AACATGGAGAATATGCTAATTAGTAAAACATGTTGAAGTGCGGAGTCACCTAGTGCAG”, the binding signal was 3290 fluorescence intensity (a.u.).
For “TGGAGAGTTTTGATTGGTTGGGAAGAGAATGTTGATAGAGCGGAGTCACCTAGTGCAG” the value was 20200 fluorescence intensity (a.u.); for “TGTTATAATAGTGTAGATTGATCGATATAATTGTATATGACGGAGTCACCTAGTGCAG”, 3170 fluorescence intensity (a.u.); for “TTGACTATTAAATTGGCTATAGATAAATTGGAGCTAGTAGCGGAGTCACCTAGTGCAG”, 23600 fluorescence intensity (a.u.).
For “CCCAATTAAATAATGCCAATTGGGTTTGATCTAATGCTGGCGGAGTCACCTAGTGCAG”, the binding signal is 15200 fluorescence intensity (a.u.).
Then “ATGTAAATTACTTTTAGGCTTTATTGAATTACTTTTATATCGGAGTCACCTAGTGCAG”, with 7630 fluorescence intensity (a.u.); and “CCCACAATTAATTGGGCCTAATGGATCGGTGCCCTTGTGGCGGAGTCACCTAGTGCAG”, with 53600 fluorescence intensity (a.u.); and “AAATTAATTAATACAATATATTCCTGCATGCCCTGTATAACGGAGTCACCTAGTGCAG”, with 23800 fluorescence intensity (a.u.).
For the sequence “CATTTGATTTTCGGTCTGATTTTGTTATTTCACTGGCAATCGGAGTCACCTAGTGCAG”, the binding signal was 24300 fluorescence intensity (a.u.).
Regarding “GTATGATTAATTGAGTTTTAATTATTATAAAATTTTAAAACGGAGTCACCTAGTGCAG”, the binding signal was 22900 fluorescence intensity (a.u.).
For “AAATATTATAATTGATTGTCGATGAAACATCGGGTTGTACCGGAGTCACCTAGTGCAG”, the binding signal is 46200 fluorescence intensity (a.u.).
Turning to “TAATATTATATTTAATTTGCATTATTTTAAATATAGTACCCGGAGTCACCTAGTGCAG”, the binding signal is 3730 fluorescence intensity (a.u.).
Then “GCTAATTATAGTTTAATTAGGCTTAATAAATTTACAGTTTCGGAGTCACCTAGTGCAG”, with 42300 fluorescence intensity (a.u.); and “CCGATGTTTGATTGTTCGTTTTATTTGAAAGCCTTTTATGCGGAGTCACCTAGTGCAG”, with 20800 fluorescence intensity (a.u.); and “GCACAATCATGCTACTAATTACCCTTTTCAACCTATAAATCGGAGTCACCTAGTGCAG”, with 11200 fluorescence intensity (a.u.).
Then “CTAATTGATTAGTAAACTATTTATATAGGACTGTTGTTTTCGGAGTCACCTAGTGCAG”, with 58300 fluorescence intensity (a.u.); and “AAATCAATCTGATGGGCCGAATTGGAGGCCCATATCCGTGCGGAGTCACCTAGTGCAG”, with 8660 fluorescence intensity (a.u.).
Then “ATAATTGAAAATTGATTAGAGTACCTTTTGATGAGATAGCCGGAGTCACCTAGTGCAG”, with 57300 fluorescence intensity (a.u.).
Regarding “CGCTAAAATTAAAAGTTTGATTGAAATTAGAACGATGTAACGGAGTCACCTAGTGCAG”, the binding signal was 30300 fluorescence intensity (a.u.).
Then “TCTGAGATTTATTGATTAGATTATAACGTAATCGTTGTTACGGAGTCACCTAGTGCAG”, with 29300 fluorescence intensity (a.u.).
For “GCCTAATTAATCCATGATTAACCATAAGTGCTGCAGTAACCGGAGTCACCTAGTGCAG” the value was 33500 fluorescence intensity (a.u.); for “ATAGCTAATTTTCGGTATGTTACACCATCCATCTGCCATGCGGAGTCACCTAGTGCAG”, 5050 fluorescence intensity (a.u.).
Turning to “CTAGATGATTGGCTATCATCACCTGTTCACAATCTTATGTCGGAGTCACCTAGTGCAG”, the binding signal is 61900 fluorescence intensity (a.u.).
Then “CTCTCGATTGATTACCTAGTACTACTGCAATTCACATTGTCGGAGTCACCTAGTGCAG”, with 52200 fluorescence intensity (a.u.).
Consider “ACACTAATAGGTCATGTCCATTTCCATCCCATTTCCATTGCGGAGTCACCTAGTGCAG”, for which the binding signal is 7050 fluorescence intensity (a.u.).
Then “TTTAAGATCATGATTAACATGACATTGAAGCATTACCACGCGGAGTCACCTAGTGCAG”, with 5610 fluorescence intensity (a.u.).
Then “TCCCATTGATTTGATCCAGCTAATTAATTAATTCGATCCACGGAGTCACCTAGTGCAG”, with 49900 fluorescence intensity (a.u.).
Then “AGAGGGTGGGGACATGGGGATTGATTTCACCTGTAGGATTCGGAGTCACCTAGTGCAG”, with 3430 fluorescence intensity (a.u.); and “ATTGCTGATTGTCTGTTCTTTTACTTGACATAACCTGAATCGGAGTCACCTAGTGCAG”, with 30100 fluorescence intensity (a.u.); and “ATTTATTAATATTAATATTATTGTGGGAAATTTTAGAATGCGGAGTCACCTAGTGCAG”, with 3460 fluorescence intensity (a.u.).
Consider “CATAATTAGCGGTTGATTACTGTAGCATCACTGTAACAAACGGAGTCACCTAGTGCAG”, for which the binding signal was 29600 fluorescence intensity (a.u.).
For “ATTATTATAAATTATTTCCTCCGTTTCACAATGTAAGTCACGGAGTCACCTAGTGCAG” the value was 5530 fluorescence intensity (a.u.); for “TTCGTGCCTTTTGTTTGATAATTTCTTCATGCTATCTTTTCGGAGTCACCTAGTGCAG”, 3660 fluorescence intensity (a.u.).
For “ATATGATTAAACTCAAGTATAGTTGAGGGACGTAAATTGGCGGAGTCACCTAGTGCAG” the value was 19700 fluorescence intensity (a.u.); for “CATTGTCATCCTGAGTAGATTGCCAATTATATGGGTTTGGCGGAGTCACCTAGTGCAG”, 6170 fluorescence intensity (a.u.).
Turning to “ACCAAGTAATTGATATCTAGAAATCCGATACCTAGTACCACGGAGTCACCTAGTGCAG”, the binding signal is 55000 fluorescence intensity (a.u.).
In the case of “GTAAAAGTTAATTGATTTGTTTATACCCTCAAATAGCCATCGGAGTCACCTAGTGCAG”, the binding signal is 58700 fluorescence intensity (a.u.).
“ATAATGGGAAATGGAGGGTGGGATTGGGATTAGAAAATGACGGAGTCACCTAGTGCAG”: the binding signal is 3290 fluorescence intensity (a.u.).
For “ATGGAATTGATTAGAAGCCAGCCAGGCAGGGGAGGGTCGTCGGAGTCACCTAGTGCAG” the value was 33900 fluorescence intensity (a.u.).

For the origin of these results see paper PMC7819943, “Rice protein-binding microarrays: a tool to detect cis-acting elements near promoter regions in rice”.
